# In PubChem BioAssay AID2685 (National Center for Advancing Translational Sciences (NCATS), 2010):
# Out of some 320,000 compounds screened, about 2,100 (0.66%) were called active. Roughly 53% stayed inconclusive and do not appear here. The call rests on the fitted dose curve; in most records, active means well fitted inhibition curve with a large enough effect in the signal ratio, with a control signal flat (not every such curve was filed as active); inconclusive means small, poorly fitted or top-dose-only effect, or effect the other way, or a change in a side signal; inactive means flat fitted curve, though single readings scatter; the % refers to the signal ratio. For the sample, actives were picked, then their nearest neighbours and some compounds at random.
# Assay: qHTS Assay for Lipid Storage Modulators in Drosophila S3 Cells;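 on cell number change: cells counted by Cell Tracker Red CMTPX staining in the red channel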; on lipid storage change, negative = inhibition: on the % scale 0 is the no-effect control and ±100 the full control effect
# Conditions: BODIPY lipid droplet fluorescence, 18-24 h, cells fed with added oleic acid; cell number change: measured here: cell count max response; series mostly up to 46.1 µM; lipid storage change, negative = inhibition: at the top concentration
# Outline: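 Drosophila S3 cells got compounds at several concentrations plus oleic acid (400 uM solution). Laser-scanning cytometry with 488 nm excitation read lipid droplets at 500-530 nm and cells at 575-640 nm. Percent activity was relative to 20 uM Triacsin C.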
# Potency means the concentration at half of the fitted maximal effect.
Compound,"lipid storage change, negative = inhibition",cell number change,Potency,outcome
COc1ccc(Br)cc1C(=O)O,-3.81% (inactive),9.36%,–,–
COc1ccc(C(=O)Nc2ccc(C(F)(F)F)n(C)c2=O)cc1,16.1% (inactive),6.54%,–,–
Fc1cccc(CCN2CCNC[C@H]2Cc2cccc3ccccc23)c1,–,–,14.6 µM (active),–
CC(C)(C)NC(=O)NC(=O)CN1CCCc2ccccc21,-1.35% (inactive),-16.4%,–,–
Cc1ccc(S(=O)(=O)NCCCC(=O)N2CCC(C)CC2)cc1,–,-15.3%,16.4 µM (active),–
C/C(CS(=O)(=O)c1ccccc1)=N\O,-23.4% (inactive),-17.1%,–,–
Cc1ccc(-c2cc([C@H]3[C@H]4C=CC[C@@H](C)[C@@H]4C(=O)N3Cc3ccccc3)ccc2F)cc1,8.48% (inactive),-1.15%,–,–
Cc1c(NC(=O)C(C)N2C(=O)C3CCCCC3C2=O)c(=O)n(-c2ccccc2)n1C (stereo not given),-5.56% (inactive),9.88%,–,–
CCNc1nc(N)nc(-c2cc(Cl)ccc2OC)n1,–,-11.6%,3.66 µM (active),–
Cc1ccc2nc(/C(C#N)=C/c3ccccc3C(=O)O)[nH]c2c1,–,–,–,inactive
Cc1ccccc1C(=O)NC1CCN(CC(=O)Nc2ccccc2)CC1,-9.76% (inactive),-25.1%,–,–
Cc1nn(Cc2ccc(Cl)cc2)c(C)c1NC(=O)CCCn1nc([N+](=O)[O-])c(Cl)c1C,-11.9% (inactive),-11.8%,–,–
O=C(CCSc1ccccc1)Nc1ccccc1C(=O)N1CCCC1,8.31% (inactive),-3.09%,–,–
COc1cccc(CN2CC(C(=O)NCCCn3cccn3)CCC2=O)c1 (stereo not given),-17.1% (inactive),0.348%,–,–
CCOC(=O)c1n[nH]c(=O)c2ccccc12,6.78% (inactive),-14.5%,–,–
COc1ccc(COC(=O)c2sc3nc4n(c(=O)c3c2C)CCC4)cc1,–,–,–,inactive
O=C(CCCCCNC(=O)c1ccccc1)N/N=C/c1ccc(O)cc1O,-5.27% (inactive),1.3%,–,–
COc1ccc(CCNC(=O)C2CCN(C(=O)c3ccc(Cl)cc3)CC2)cc1,17.4% (inactive),-13.5%,–,–
COc1ccc(/C=C2\SC(=S)N(CCC(=O)Nc3cccc(O)c3)C2=O)cc1OC,–,-7.94%,–,inactive
CC(=O)Cc1nsc(NC(=O)c2ccc(-c3cc(Cl)ccc3Cl)o2)n1,12.3% (inactive),15.1%,–,–
CN(C)S(=O)(=O)N1CCN(c2cc(Cl)ccc2Cl)CC1,16.6% (inactive),-20.4%,–,–
CNc1ccccc1C(C)(C)c1cc(-c2cccc(Br)c2)no1,–,-5.11%,1.46 µM (active),–
CCOC(=O)CN1C(=O)C2(OCCCO2)c2cc(Br)ccc21,–,-7.87%,–,inactive
COc1ccc(-n2cc(CN(C)C(C)c3ccncn3)c(-c3cccc(F)c3)n2)cc1 (stereo not given),10.9% (inactive),-0.848%,–,–

Compound,"lipid storage change, negative = inhibition",cell number change,Potency,outcome
O=C(O)C1CC=CCC1C(=O)NCCc1ccccc1 (stereo not given),–,3.33%,23.1 µM (active),–
COc1ccc(S(=O)(=O)N2CCN(C(c3ccccc3)c3ccccc3)CC2)cc1NC(C)=O,-2.59% (inactive),5.87%,–,–
Cc1ccsc1C(=O)OCC(=O)NCCNC(=O)COC(=O)c1sccc1C,-4.96% [at 0.0737 µM] (inactive),12.8%,–,–
C/C(=N/NC(=O)c1ccncc1)c1ccccc1,27.6% (inactive),-7.04%,–,–
N#Cc1c(NC(=O)c2ccc(Cn3cc(Br)cn3)o2)sc2c1CCCCC2,-16.2% (inactive),0.806%,–,–
Cc1cc(C)cc(NC(=O)CSc2ccc(-c3ccccn3)nn2)c1,-5.08% (inactive),2.31%,–,–
O=[N+]([O-])c1ccccc1S(=O)(=O)N1CCSCC1,25.8% (inactive),-12%,–,–
Nc1cc(N)nc(SCCN2CCCCC2)n1,–,3.17%,0.0184 µM (active),–
CS(=O)(=O)Nc1ccc(C(=O)NC2CCCC2)cc1,–,-0.712%,2.91 µM (active),–
Cc1cc(C)c(OCC(=O)OCC(=O)NC2CCCCCCC2)c(C)c1,–,19.3%,1.84 µM (active),–
O=C(CN1C(=O)c2ccccc2C1=O)Nc1ccccc1C(=O)NC1CCCCCC1,5.16% (inactive),2.31%,–,–
COc1ccc(C2CC(=O)C3=C(C2)Nc2ccccc2N(C(=O)CCC(=O)O)C3c2ccc(F)cc2)cc1OC (stereo not given),-11.3% (inactive),-2.28%,–,–
COc1ccc(C(=O)N/C(=C\c2cn(C)c3ccccc23)C(=O)N2CCOCC2)cc1OC,–,9.92%,23.1 µM (active),–
O=C(CN1C(=O)/C(=C\c2cccc(Cl)c2)Oc2ccccc21)N1CCN(c2ccccn2)CC1,21.7% (inactive),–,–,–
CC(=O)N1CCN(C(=S)c2ccc(Cl)cc2)CC1,1.15% (inactive),-11.3%,–,–
Cc1ccc(-n2c(C)cc(C(=O)CN3CCOCC3)c2C)cc1C,-17% (inactive),-2.77%,–,–
Cc1ccc(Cn2nnc3c(=O)[nH]c(C4CCN(S(=O)(=O)c5ccc(F)cc5)CC4)nc32)cc1,–,8.95%,–,inactive
COc1ccc(C(O)(C(=O)NNc2ccc(C)cc2)c2cccs2)cc1 (stereo not given),–,10.5%,32.6 µM (active),–
Cn1ncc2c(Nc3cccc([N+](=O)[O-])c3)ncnc21,–,-17%,–,inactive
CN1CCN(c2nc(C(N)=O)cc(-c3ccccc3)n2)CC1,5.39% (inactive),-10.6%,–,–
CC(C)CC(NC(=O)c1ccccc1NC(=O)c1ccccc1)C(=O)O (stereo not given),0.37% (inactive),-8.71%,–,–
Cc1cccc(OCc2cc(-c3ccccc3)no2)c1C,26% (inactive),19.4%,–,–
N#C/C(=C\c1cccs1)C(=O)Nc1ccccn1,-4.46% (inactive),9.59%,–,–
